Some compounds were tested as several samples or in several runs, with calls that do not always agree. The source made the active and inactive calls. How the source made its calls: active means hit-call score of the fitted dose curve at least 0.9, where 1 is the maximum; inactive means score below 0.9.

Read-out in one experiment: Plasminogen activator inhibitor-1 (PAI1), SERPINE1 (gene 5054)
The experiment can be described thus: BSK_KF3CT_PAI1: BioMAP Diversity Plus: KF3CT Assay for Plasminogen activator inhibitor-1 (PAI1) Biomarker Activity (AID 2284252). The note with it: primary human keratinocytes with fibroblasts. The procedure, abridged:
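Human keratinocyte/foreskin fibroblast co-culture dosed for 24 h; PAI-1 measured by ELISA, fitted in positive direction against DMSO baseline. Parallel SRB total-protein staining (0.1% SRB, 560 nm) assesses overt cytotoxicity.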
For `CCCCOC(=O)COC(=O)c1ccccc1C(=O)OCCCC`, the result was inactive.
Still for that read-out and setting: the entry for `OCCCCO` is “inactive”.
On the same count and under the same terms, the entry for `O=C(Cc1ccccc1)OCCc1ccccc1` is “inactive”.

Read-out in the next experiment: Interleukin-8 (IL8), CXCL8 (gene 3576)
The experiment can be described thus: BSK_KF3CT_IL8: BioMAP Diversity Plus: KF3CT Assay for Interleukin-8 (IL8) Biomarker Activity (AID 2284254). As to conditions: primary human keratinocytes with fibroblasts. The procedure, abridged: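 Using parallel SRB-stained cultures to flag overt toxicity, the study quantified IL-8 by ELISA in human keratinocyte–foreskin fibroblast co-cultures 24 h after dosing, with DMSO as negative control and baseline.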
In the case of `CCCCOC(=O)COC(=O)c1ccccc1C(=O)OCCCC`, the result was inactive.
Same read-out and setting: the entry for `OCCCCO` is “inactive”; for `O=C(Cc1ccccc1)OCCc1ccccc1` it is “inactive”.

Read-out in another experiment: Plasminogen activator inhibitor-1 (PAI1), SERPINE1 (gene 5054)
The experiment can be described thus: BSK_MyoF_PAI1: BioMAP Diversity Plus: MyoF Assay for Plasminogen activator inhibitor-1 (PAI1) Biomarker Activity (AID 2284256).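 On outcome: PAI-1 read 24 h after compound addition.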 As to conditions: primary human lung fibroblasts. The procedure, abridged:
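In this multiplexed primary-cell system, fibroblasts from human lung received compound for 24 h before ELISA detection of PAI-1; overt toxicity was checked by SRB (0.1%, TCA-fixed, 560 nm) in parallel wells.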
`CCCCCCCCCCCCN(C)C`: the outcome was inactive.
Same read-out and setting: the entry for `CC(C=O)Cc1ccc2c(c1)OCO2` (centres undefined) is “inactive”.
Still for that read-out and setting: the entry for `CCOC(=O)C(SP(=S)(OC)OC)c1ccccc1` (centres undefined) is “inactive”.
Regarding `N#CCCC(Br)(C#N)CBr` (centres undefined), the AC50 is 26.4 µM (active).
Take `CCOP(=O)(OCC)OC(=CCl)c1ccc(Cl)cc1Cl`: the result was inactive.
For the compound `[Cl][Sn]([c]1ccccc1)([c]1ccccc1)[c]1ccccc1`, the AC50 is 0.169 µM (active).
Take `CCOP(=S)(OCC)OP(=S)(OCC)OCC`: the outcome was inactive.
The same measure, in the same setting: the entry for `O=C(O)COc1cc(Cl)c(Cl)cc1Cl` is “inactive”.
The same measure, in the same setting: the entry for `CCCCN(CCCC)C(=S)[S-].CCCCN(CCCC)C(=S)[S-].[Ni+2]` is “inactive”.
The same measure, in the same setting: the entry for `NC(=O)CCl` is “inactive”.
Turning to `C=CC(Cl)CCl` (centres undefined), the concentration at half-maximal activity (AC50) is 0.806 µM (active).
As for `C#CCOC(=O)/C=C(C)/C=C/CC(C)CCCC(C)C` (centres undefined), the result was inactive.
Still for that read-out and setting: the entry for `O=C(CCl)NCO` is “inactive”; for `CCOC(=O)CCN(SN(C)C(=O)Oc1cccc2c1OC(C)(C)C2)C(C)C` it is “inactive”; for `OC(Cc1ccccc1Cl)(Cn1cncn1)C1(Cl)CC1` (centres undefined) it is “inactive”.
As for `Cc1cc(Cl)ccc1OC(C)C(=O)O` (centres undefined), the outcome was inactive.
Still for that read-out and setting: the entry for `O=S(=O)(c1ccc(Cl)cc1)c1cc(Cl)c(Cl)cc1Cl` is “inactive”; for `CC(C)(COCC1CO1)COCC1CO1` (centres undefined) it is “inactive”.
The same measure, in the same setting: the entry for `O=[N+]([O-])c1ccc(Nc2ccccc2)cc1` is “inactive”.
As to `CC1(C)[C@H](C(=O)O[C@H](C#N)c2cccc(Oc3ccccc3)c2)[C@@H]1/C=C(\Cl)C(F)(F)F`, the half-maximal activity concentration (AC50) is 0.0141 µM (active) and the result was inactive.
On to `Nc1ccc(N)cc1`, for which the outcome was inactive.
On the same count and under the same terms, the entry for `Cc1cc(C(C)(C)c2ccc(O)c(C)c2)ccc1O` is “inactive”.
Same read-out and setting: the entry for `c1ccc2sc(SNC3CCCCC3)nc2c1` is “inactive”; for `CCN(CC)C(=O)C(Cl)=C(C)OP(=O)(OC)OC` it is “inactive”; for `CCOC(=O)CC(=O)CCl` it is “inactive”.
As for `O=c1oc2ccccc2c(O)c1C(CC(O)c1ccc(-c2ccc(Br)cc2)cc1)c1ccccc1` (centres undefined), the AC50 was 3.64 µM (active).

Read-out in the next experiment: Interleukin-8 (IL8), CXCL8 (gene 3576)
Briefly: BSK_MyoF_IL8: BioMAP Diversity Plus: MyoF Assay for Interleukin-8 (IL8) Biomarker Activity (AID 2284261). As to conditions: primary human lung fibroblasts. The procedure, abridged:
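DMSO-normalised, upward-fitted IL-8 ELISA signal; human lung fibroblasts, 24 h chemical treatment.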
For `CCCCCCCCCCCCN(C)C`, the outcome was inactive.
`CC(C=O)Cc1ccc2c(c1)OCO2` (centres undefined): the outcome was inactive.
The same measure, in the same setting: the entry for `CCOC(=O)C(SP(=S)(OC)OC)c1ccccc1` (centres undefined) is “inactive”; for `N#CCCC(Br)(C#N)CBr` (centres undefined) it is “inactive”.
Turning to `CCOP(=O)(OCC)OC(=CCl)c1ccc(Cl)cc1Cl`, the result was inactive.
Consider `[Cl][Sn]([c]1ccccc1)([c]1ccccc1)[c]1ccccc1`, for which the result was inactive.
Same read-out and setting: the entry for `CCOP(=S)(OCC)OP(=S)(OCC)OCC` is “inactive”.
The same measure, in the same setting: the entry for `O=C(O)COc1cc(Cl)c(Cl)cc1Cl` is “inactive”; for `CCCCN(CCCC)C(=S)[S-].CCCCN(CCCC)C(=S)[S-].[Ni+2]` it is “inactive”.
Same read-out and setting: the entry for `NC(=O)CCl` is “inactive”; for `C=CC(Cl)CCl` (centres undefined) it is “inactive”.
On to `C#CCOC(=O)/C=C(C)/C=C/CC(C)CCCC(C)C` (centres undefined), for which the AC50 is 4.33 µM (active).
Still for that read-out and setting: the figure for `O=C(CCl)NCO` is 3.97 µM (active).
For `CCOC(=O)CCN(SN(C)C(=O)Oc1cccc2c1OC(C)(C)C2)C(C)C`, the result was inactive.
Still for that read-out and setting: the entry for `OC(Cc1ccccc1Cl)(Cn1cncn1)C1(Cl)CC1` (centres undefined) is “inactive”.
Still for that read-out and setting: the entry for `Cc1cc(Cl)ccc1OC(C)C(=O)O` (centres undefined) is “inactive”; for `O=S(=O)(c1ccc(Cl)cc1)c1cc(Cl)c(Cl)cc1Cl` it is “inactive”.
The same measure, in the same setting: the entry for `CC(C)(COCC1CO1)COCC1CO1` (centres undefined) is “inactive”.
`O=[N+]([O-])c1ccc(Nc2ccccc2)cc1`: the outcome was inactive.
Still for that read-out and setting: the entry for `CC1(C)[C@H](C(=O)O[C@H](C#N)c2cccc(Oc3ccccc3)c2)[C@@H]1/C=C(\Cl)C(F)(F)F` is “inactive”.
On to `Nc1ccc(N)cc1`, for which the outcome was inactive.
Still for that read-out and setting: the entry for `Cc1cc(C(C)(C)c2ccc(O)c(C)c2)ccc1O` is “inactive”.
`c1ccc2sc(SNC3CCCCC3)nc2c1`: the AC50 was 6.46 µM (active).
Regarding `CCN(CC)C(=O)C(Cl)=C(C)OP(=O)(OC)OC`, the result was inactive.
The same measure, in the same setting: the entry for `CCOC(=O)CC(=O)CCl` is “inactive”.
On to `O=c1oc2ccccc2c(O)c1C(CC(O)c1ccc(-c2ccc(Br)cc2)cc1)c1ccccc1` (centres undefined), for which the AC50 is 19.1 µM (active).

Values taken from PubChem BioAssay (EPA / NIEHS).
